# In ChEMBL document CHEMBL5308504, “Tm Shift (DSF) assay results for EUbOPEN Chemogenomics Library” (2023):
# Several values for one entry are separate records, joined by “and”; a condition that tells them apart may be missing. Equal entries are not always repeated.
# Target: Bromodomain-containing protein 4 (Homo sapiens) (UniProt O60885)
# Conditions: Compound concentration 20.0 uM, Protein concentration 2.0 uM, Result type QC Liability
row,SMILES,ΔTm
1,COc1cc(C(=O)NCCOCCOCCOCC(=O)N[C@H](C(=O)N2C[C@H](O)C[C@H]2C(=O)NCc2ccc(-c3scnc3C)cc2)C(C)(C)C)ccc1Nc1ncc(C(F)(F)F)c(Oc2cccc3c2C(=O)CC3)n1,-0.02 °C
2,CCS(=O)(=O)c1cc2cc(C[C@](O)(CC(C)(C)c3ccc(F)cc3C(N)=O)C(F)(F)F)[nH]c2cn1,-2.16 °C
3,CCN(C)S(=O)(=O)Nc1cccc(-c2ccc3c(NC(=O)C4CC4)n[nH]c3c2)c1,0.55 °C
4,Cc1csc(-c2nnc(Nc3ccc(Oc4ncccc4-c4ccnc(N)n4)cc3)c3ccccc23)c1,11.5 °C
5,CCc1nc(-c2cccc(C)c2)c(-c2ccnc(NC(=O)c3ccccc3)c2)s1,-1.99 °C
6,CC(=O)N1CCN([C@H]2CCC[C@@H](NC(=O)c3cc4c(F)ccc(C)c4[nH]3)C2)CC1,-1.7 °C
7,Cc1ccccc1Oc1cc(-n2c(=O)cc(C(F)(F)F)[nH]c2=O)c2ccccc2c1Cl,-1.47 °C
8,N#Cc1c(SCc2csc(-c3ccc(Cl)cc3)n2)nc(N2CCCC2)c(C#N)c1-c1ccc(OCCO)cc1,-0.25 °C
9,Cc1nc2cccnc2n2c(-c3cc([C@@]4(O)CCCOC4)ccc3Cl)nnc12,-1.99 °C
10,COc1nc2ccc([C@@](O)(c3ccccc3)C3CCN(C(C)=O)CC3)cc2c(Cl)c1Cc1ccc(-n2cccn2)cc1,-3.41 °C
11,O=C(NC1CCNCC1)c1n[nH]cc1NC(=O)c1c(Cl)cccc1Cl,-0.14 °C
12,CC(C(=O)Nc1cc(C#N)ccc1CCCC(=O)O)c1ccc(F)c2ccccc12 (centres undefined),-0.24 °C
13,COc1cc(CN(CCN)C(=O)N[C@@H](C)c2ccccc2)ccc1OCc1ccccc1,-1.26 °C
14,CCS(=O)(=O)c1cc2cc(C[C@@](O)(CC(C)(C)c3ccc(F)cc3C(N)=O)C(F)(F)F)[nH]c2cn1,0.67 °C and -0.3 °C
15,NC(=O)c1ccc(-c2nc(-c3ccc4c(c3)OCCO4)c(-c3ccccn3)[nH]2)cc1,-0.56 °C
16,O=C(NCc1ccc(F)cc1)C1CCN(S(=O)(=O)c2cc(Cl)cc(Cl)c2)CC1,-0.4 °C
17,COc1cc(-c2cc3ncccc3c(OC[C@H]3CNC(=O)C3)n2)cc(OC)c1OC1CCOCC1,-1.76 °C
18,O=C(O)c1ccnc(N2CC(O)(c3ccc(OCc4c(-c5c(Cl)cccc5Cl)noc4C4CC4)cc3Cl)C2)c1,-4.33 °C
19,CN(CCCCCCC1=C(c2cc(F)cc(F)c2)CCCc2cc(O)ccc21)CCCCS(=O)(=O)CCCC(F)(F)F,1.66 °C
20,O=C1CCCN1CCNc1nc(Nc2ccc(Cl)c(Cl)c2)ncc1C(F)(F)F,-2.43 °C

row,SMILES,ΔTm
1,CNCc1ccc(-c2cc(-c3nc(-c4ccc(S(=O)(=O)C(C)C)cc4)cnc3N)on2)cc1,-2.54 °C
2,CC(C)Oc1ccc(Cc2ccc(NC3=NCCN3)cc2)cc1,-1.86 °C
3,CC#CCC(C)[C@H](O)/C=C/[C@@H]1[C@H]2C/C(=C/CCCC(=O)O)C[C@H]2C[C@H]1O (some centres undefined),-2.19 °C
4,COc1cc(F)ccc1-c1ncnc(Nc2cccc(C[S@](C)(=N)=O)c2)n1,0.48 °C
5,FC(F)c1cncc(-c2ccc3ncc4nnc(C5=CCCOCC5)n4c3c2)c1,-0.98 °C
6,C#Cc1cnc2[nH]cc(-c3cccc4c3CCN4C(=O)[C@@H]3CCCN3C#N)c2c1,-0.57 °C
7,CC(=O)c1c(C)c2cnc(Nc3ccc(N4CCN(CCOCCOCCOCCNC(=O)COc5cccc6c5C(=O)N(C5CCC(=O)NC5=O)C6=O)CC4)cn3)nc2n(C2CCCC2)c1=O (centres undefined),-1.51 °C
8,CC1(C)CCN(C(=O)C2CN(c3c4c(nc5ccnn35)CCNCC4)C2)C1,-0.32 °C
9,CC(C)(C)C(=O)NCc1ccc(Cl)c(C(=O)Nc2ncc[nH]2)c1,-0.82 °C
10,CN(C(=O)c1ccccc1)c1ccc2c(c1)[nH]/c(=N\C(=O)c1ccc(Br)s1)n2CCC(N)=O,-2.77 °C
11,COc1ccc(C(=O)N[C@H](C)c2cccc(C(=O)Nc3nc4c(s3)CN(C)CC4)c2)cc1C,-1.18 °C
12,CC(=O)c1c(C)c2cnc(Nc3ccc(N4CCN(CCCCNC(=O)COc5cccc6c5C(=O)N(C5CCC(=O)NC5=O)C6=O)CC4)cn3)nc2n(C2CCCC2)c1=O (centres undefined),-0.38 °C
13,Cc1cn(CCN2CCN(c3ccccc3-c3cc(C#N)cc(C(=O)NCCCN4CCCC4)c3)CC2)c2ccccc12,-2.78 °C
14,C[C@H]1CN(C2COC2)CCN1c1ccc(Nc2cc(-c3ccnc(N4CCn5c(cc6c5CC(C)(C)C6)C4=O)c3CO)cn(C)c2=O)nc1,-1.88 °C
15,Cc1c(-c2c(F)cc(C(N)=O)c3[nH]c4c(c23)CC[C@H](C(C)(C)O)C4)cccc1-n1c(=O)c2cccc(F)c2n(C)c1=O,-0.86 °C
16,O=C(N[C@H]1CCC[C@H](CO)C1)C1CCN(c2nc3cc(Cl)c(-c4ccc(Cl)cc4)cc3o2)CC1,-3.15 °C
17,Cc1cc(C2CCCNC2)ccc1Nc1ncc(Br)c(NCc2cccc3c2C(C)(C)C(=O)N3)n1 (centres undefined),-4.96 °C
18,CS(=O)(=O)CCNCc1ccc(-c2ccc3ncnc(Nc4ccc(OCc5cccc(F)c5)c(Cl)c4)c3c2)o1,-2.54 °C
19,CN(C)C/C=C/C(=O)Nc1cccc(S(=O)(=O)N2CCC(NC(=O)c3n[nH]cc3NC(=O)c3c(Cl)cc(Cl)cc3Cl)CC2)c1,-1.08 °C
